Where two headings read alike, the source gives them in different places.
Assays:
[1] = system: DYRK1B; conditions: n = 1
[2] = system: EPHA6; conditions: n = 1
[3] = system: DYRK2; conditions: concentration: 1 μM,replicates: in singlicate; n = 1
[4] = system: EGFR; conditions: concentration: 1 μM,replicates: in singlicate; n = 1
[5] = system: EIF2AK1; conditions: concentration: 1 μM,replicates: in singlicate; n = 1
[6] = system: EPHA1; conditions: concentration: 1 μM,replicates: in singlicate; n = 1
[7] = system: EPHA2; conditions: concentration: 1 μM,replicates: in singlicate; n = 1
[8] = system: EPHA3; conditions: concentration: 1 μM,replicates: in singlicate; n = 1
[9] = system: EPHA4; conditions: concentration: 1 μM,replicates: in singlicate; n = 1
[10] = system: EPHA5; conditions: concentration: 1 μM,replicates: in singlicate; n = 1
[11] = concentration: 1 μM,replicates: in singlicate
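Also: KINOMEscan kinase panel screen.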

Row | SMILES | %Inh ([1]; 1 µM) [%] | %Inh ([2]; 1 µM) [%] | %Inh [1, 11] [%] | %Inh [3] [%] | %Inh [4] [%] | %Inh [5] [%] | %Inh [6] [%] | %Inh [7] [%] | %Inh [8] [%] | %Inh [9] [%] | %Inh [10] [%] | %Inh [2, 11] [%]
1 | COc1cccc(OC)c1C(=O)Nc1cccc(-c2nn3ccccc3c2-c2ccnc(Nc3cccc(F)c3)n2)c1 [GSK361065] | 24 | 11 | – | – | – | – | – | – | – | – | – | –
2 | Cc1cccc2c(-c3ccncc3)c(-c3ccc(F)cc3)nn12.Cl [GW461487] | – | – | 0 | 10 | 19 | 0 | 3 | 5 | 0 | 0 | 0 | 6
3 | C[C@@H]1CNc2c(sc3ccc4nc(-c5ccc(O)cc5)ccc4c23)C(=O)N1 | – | – | 98.1 | 24 | 11 | 0 | 0 | 0 | 14 | 0 | 11 | 5
4 | CC(=O)Nc1nc2cnc(Nc3cc(NC(=O)c4cccc(CC(C)(C)C#N)c4)ccc3C)nc2s1 | – | – | 31 | 0 | 0 | 30 | 0 | 84 | 65 | 54 | 21 | 38
5 | CC(=O)Nc1ccc(-c2cc3ncnc(SCC(=O)O)c3s2)cc1 | – | – | 22 | 39 | 2 | 0 | 28 | 0 | 0 | 19 | 7 | 22
6 | CN(c1ccccc1CNc1nc(Nc2ccc3c(c2)CC(=O)N3)ncc1C(F)(F)F)S(C)(=O)=O | – | – | 30 | 1 | 0 | 0 | 12 | 4 | 0 | 2 | 6 | 34
7 | C[C@@H](Oc1cc(-n2cnc3cc(-c4cnn(C)c4)ccc32)sc1C(N)=O)c1ccccc1Cl [GSK580432] | – | – | 0 | 21 | 28 | 15 | 19 | 29 | 20 | 7 | 0 | 28
8 | CSc1nccc(-c2c(-c3ccc(F)cc3)ncn2CCCN2CCOCC2)n1.Cl [SB-217146] | – | – | 12 | 12 | 0 | 0 | 0 | 0 | 0 | 7 | 0 | 0
9 | Cl.c1ccc(Oc2ccc(Nc3ccnc4cc(-c5ccc(CN6CCNCC6)o5)ccc34)cc2)nc1 [GW567142] | – | – | 0 | 33 | 97.7 | 0 | 77 | 0 | 16 | 0 | 0 | 0
10 | O=C(NCC1CC1)c1ccc(-c2cc(C(=O)NC3CC3)ccc2F)cc1 [GW810445] | – | – | 24 | 0 | 15 | 0 | 0 | 0 | 10 | 0 | 0 | 0
11 | O=C(Nc1cccc(Oc2ccc3nccn3n2)c1)Nc1cccc(C(F)(F)F)c1 | – | – | 26 | 8 | 23 | 0 | 21 | 75 | 8 | 51 | 11 | 15
12 | Cc1n[nH]c2cc(Nc3ccnc(Nc4cccc(CN5CCOCC5)c4)n3)ccc12 [GW682569] | – | – | 4 | 25 | 22 | 0 | 52 | 14 | 25 | 17 | 0 | 17
13 | CCOC(=O)N1CCC(n2cnc(-c3ccc(F)cc3)c2-c2ccnc(N)n2)CC1 [SB-219952] | – | – | 30 | 21 | 32 | 19 | 9 | 13 | 14 | 9 | 0 | 12
14 | Cc1ccc(CC(=O)N2CCc3cc(-c4cn(C)c5ncnc(N)c45)ccc32)cc1 [GSK2634758] | – | – | 0 | 7 | 27 | 46 | 0 | 2 | 0 | 0 | 0 | 0
15 | C[C@@H](Oc1cc(-n2cnc3cc(-c4ccncc4)ccc32)sc1C(N)=O)c1ccccc1Cl [GSK479719] | – | – | 18 | 31 | 28 | 18 | 0 | 29 | 100 | 21 | 0 | 29
16 | Cn1ccc2ncnc(Oc3ccc(NC(=O)Nc4cccc(C(F)(F)F)c4)c(Cl)c3)c21 | – | – | 49 | 0 | 5 | 0 | 54 | 94.5 | 97.6 | 88 | 84 | 99.7
17 | CCCC(=O)Nc1n[nH]c2ncccc12 [SB-601436] | – | – | 0 | 2 | 11 | 0 | 8 | 0 | 0 | 14 | 0 | 25
18 | O=C(Nc1ccccc1)c1cccc(Oc2ccc3nccn3n2)c1 | – | – | 28 | 0 | 3 | 0 | 7 | 19 | 0 | 4 | 0 | 2
19 | Cc1nnc(-c2ccc3occ(-c4ccc(S(C)=O)cc4)c3n2)o1 (stereo not drawn) | – | – | 0 | 0 | 0 | 0 | 0 | 3 | 4 | 23 | 1 | 17

Row | SMILES | %Inh ([1]; 1 µM) [%] | %Inh ([2]; 1 µM) [%] | %Inh [1, 11] [%] | %Inh [3] [%] | %Inh [4] [%] | %Inh [5] [%] | %Inh [6] [%] | %Inh [7] [%] | %Inh [8] [%] | %Inh [9] [%] | %Inh [10] [%] | %Inh [2, 11] [%]
20 | N#Cc1cccc(C(=O)NC2CCN(c3ccnc(Nc4ccc(F)cc4)n3)C2)c1 (stereo not drawn) [GSK1379708] | – | – | 0 | 0 | 14 | 0 | 1 | 0 | 0 | 0 | 0 | 2
21 | COc1cc2c(Nc3ccc(NC(=O)c4ccccc4)cc3)ncnc2cc1OCCCN1CCOCC1 [GSK301329] | – | – | 0 | 35 | 90 | 4 | 3 | 4 | 0 | 7 | 0 | 5
22 | COC(=O)c1cccc(NC(=O)NC2CCN(c3ccnc(Nc4cc(OC)c(OC)c(OC)c4)n3)C2)c1 (stereo not drawn) [GSK1379767] | – | – | 15 | 2 | 33 | 0 | 0 | 16 | 15 | 6 | 0 | 0
23 | CCNCC(Cc1ccccc1)NC(=O)c1cc(Br)c(-c2ccnc3[nH]ccc23)s1.Cl.Cl (stereo not drawn) [GSK1383280] | – | – | 53 | 31 | 28 | 0 | 25 | 24 | 45 | 0 | 0 | 7
24 | Cc1cccc(-c2nc(Nc3ccncc3)c3sccc3n2)n1 [GW869641] | – | – | 9 | 35 | 16 | 17 | 0 | 0 | 26 | 8 | 23 | 16
25 | CS(=O)(=O)c1cccc(CNc2nc(Nc3ccc4c(c3)[C@@H]3C[C@@H]4CNC3=O)ncc2C(F)(F)F)c1 | – | – | 6 | 12 | 5 | 0 | 12 | 2 | 6 | 2 | 0 | 11
26 | COC(=O)Nc1nc2cc(Oc3ccc(NC(=O)Nc4cc(C(F)(F)F)ccc4Cl)cc3)ccc2[nH]1.Cl [GW697465] | – | – | 0 | 0 | 42 | 0 | 91 | 96.2 | 43 | 92 | 37 | 93.7
27 | NC(=O)c1ccc(-c2cc3ncnc(SCC(=O)O)c3s2)cc1 | – | – | 57 | 47 | 0 | 0 | 0 | 0 | 0 | 17 | 0 | 21
28 | CC(=O)c1c(-c2ccncc2)[nH]c(-c2ccncc2)c1C [GW493036] | – | – | 100 | 92.3 | 37 | 17 | 19 | 6 | 0 | 0 | 0 | 0
29 | Cc1ccn2nc(-c3ccc(F)cc3)c(-c3ccncc3)c2c1.Cl [GW457859] | – | – | 10 | 0 | 49 | 8 | 2 | 83 | 19 | 0 | 0 | 4
30 | C[C@@H]1CCN(C(=O)N2CCCC2)C[C@@H]1N(C)c1ncnc2[nH]ccc12 | – | – | 0 | 0 | 0 | 23 | 1 | 0 | 0 | 16 | 8 | 20
31 | COc1cc2nccc(Nc3ccc(Oc4ccccc4)cc3)c2cc1OC.Cl [GI261656] | – | – | 18 | 9 | 88 | 0 | 0 | 5 | 0 | 0 | 0 | 0
32 | CN(c1cccc(CNc2nc(Nc3ccc4c(c3)CC(=O)N4)ncc2C(F)(F)F)c1)S(C)(=O)=O | – | – | 57 | 28 | 3 | 0 | 3 | 0 | 22 | 1 | 0 | 0
33 | NC(=O)Nc1sc(-c2ccc(F)cc2)cc1C(N)=O [GW789449] | – | – | 52 | 25 | 23 | 0 | 60 | 25 | 0 | 14 | 7 | 11
34 | O=C(NOCC1CC1)c1cc(Br)c(F)c(F)c1Nc1ccc(I)cc1Cl | – | – | 17 | 0 | 0 | 0 | 0 | 0 | 0 | 0 | 0 | 0
35 | CCn1c(-c2nonc2N)nc2cncc(Br)c21 [SB-738004] | – | – | 29 | 73 | 15 | 0 | 0 | 41 | 29 | 16 | 0 | 4
36 | C[C@@H]1CNc2c(sc3ccc4nc(-c5ccncc5)ccc4c23)C(=O)N1 | – | – | 88 | 18 | 0 | 12 | 7 | 0 | 0 | 15 | 1 | 11
37 | Cn1ccc2ncnc(Oc3ccc(NC(=O)Nc4ccnc(C(F)(F)F)c4)c(Cl)c3)c21 | – | – | 53 | 0 | 3 | 0 | 0 | 0 | 10 | 29 | 0 | 80
38 | C[C@@H](Oc1cc(-n2cnc3ccc(-c4ccncc4)cc32)sc1C(N)=O)c1ccccc1Cl [GSK483724] | – | – | 91.5 | 48 | 36 | 4 | 17 | 19 | 0 | 2 | 0 | 16

Source: PMC5540273 (PLoS ONE, 2017)
